The sample as a whole holds a higher share of hits than the screen did.
miR122 inh = miR-122 sensor activation. actives 0.14% (n = 340,000). Huh7 psiCHECK-miR122 Renilla luciferase sensor, 48 h. activation, % at 12.5 µM. AID 623901;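 active means mean activation of 30% or more, with every replicate also reaching 30%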;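 further: higher luciferase signal means stronger suppression of miR-122 activity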
Each line names hits and unclear results; the compound was inactive in the other large screens.

C[C@@H]1CN([C@H](C)CO)C(=O)c2cc(-c3cccc(C(=O)N(C)C)c3)cnc2O[C@H]1CN(C)C(=O)Cc1ccccn1	none
CC(=O)C1=C(c2ccc(Br)cc2)C(=O)c2ccccc2C1=O	miR122 inh 76.2
CCOc1ccc(-c2cc(N)n(S(=O)(=O)c3ccc(OC)c(OC)c3)n2)cc1	none
CO[C@H]1CN(C)C(=O)c2ccc(NC(=O)Nc3ccccc3)cc2OC[C@@H](C)N(C(C)=O)C[C@H]1C	none
C/C=C/c1cnc2c(c1)C(=O)N([C@H](C)CO)C[C@@H](C)[C@@H](CN(C)C(=O)Cc1cccnc1)O2	none
C[C@@H]1CN([C@@H](C)CO)C(=O)c2cc(/C=C/c3ccccc3)cnc2O[C@@H]1CN(C)Cc1cccc(C(=O)O)c1	none
C[C@@H]1CN([C@@H](C)CO)C(=O)c2cc(-c3ccc(C(=O)N(C)C)cc3)cnc2O[C@@H]1CN(C)C(=O)c1cccnc1	none
C[C@H]1CN([C@@H](C)CO)C(=O)c2cc(C#CC3(O)CCCC3)cnc2O[C@H]1CN(C)S(=O)(=O)c1ccc(F)cc1	none
CC(C)C#Cc1cnc2c(c1)C(=O)N([C@@H](C)CO)C[C@@H](C)[C@H](CN(C)C(=O)c1ccccc1)O2	none
CC(C)CC#Cc1cnc2c(c1)C(=O)N([C@H](C)CO)C[C@H](C)[C@@H](CN(C)C(=O)Nc1ccccc1F)O2	none
C/C=C/c1ccc2c(c1)O[C@H](CN(C)C(=O)CC1CC1)[C@@H](C)CN([C@H](C)CO)S2(=O)=O	none
COc1ccc(-c2cnc3c(c2)C(=O)N([C@H](C)CO)C[C@H](C)[C@@H](CN(C)Cc2ccccn2)O3)cc1	none
C/C=C/c1ccc([C@@H]2[C@@H](CN(C(=O)COC)C(C)C)N(C(C)=O)[C@H]2CO)cc1	miR122 inh 50
CC(=O)Oc1ccc2c(c1)C(=O)c1ccccc1CO2	miR122 inh 34.7
C[C@@H]1CN([C@@H](C)CO)S(=O)(=O)c2ccc(/C=C/c3ccccc3)cc2O[C@@H]1CN(C)C(=O)Nc1cccc(F)c1	none
CCC(=O)Nc1ccc2c(c1)OC[C@H](C)N(C(=O)c1ccccc1F)C[C@H](C)[C@@H](OC)CN(C)C2=O	none
CO[C@H]1CN(C)C(=O)c2ccc(NC(=O)Nc3ccc(F)cc3)cc2OC[C@H](C)NC[C@H]1C	none
COc1ccc(NC(=O)/C(Cl)=C(/Cl)S(=O)(=O)Cc2ccccc2)cn1	miR122 inh 32.3
CC(C)NC(=O)Nc1ccc2c(c1)C(=O)N(C)[C@@H]1CC[C@H](CC(=O)NCC(F)(F)F)O[C@H]1CO2	miR122 inh 36.7
CO[C@@H]1CN(C)C(=O)c2cc(NC(C)=O)ccc2OC[C@@H](C)N(C(=O)c2ccccc2)C[C@H]1C	none
CNC[C@@H]1Oc2cc(C#C[C@H](C)O)ccc2S(=O)(=O)N([C@@H](C)CO)C[C@@H]1C	none
COCC#Cc1ccc2c(c1)O[C@H](CN(C)Cc1cncnc1)[C@@H](C)CN([C@H](C)CO)S2(=O)=O	none
Cc1ccc(-c2cnc3c(c2)C(=O)N([C@H](C)CO)C[C@@H](C)[C@H](CN(C)C(=O)Cc2cccnc2)O3)cc1	none
C[C@@H]1CN([C@H](C)CO)S(=O)(=O)c2ccc(Br)cc2O[C@H]1CN(C)C(=O)c1ccc2c(c1)OCO2	none
C[C@@H]1CN([C@@H](C)CO)S(=O)(=O)c2ccc(C#Cc3ccccc3F)cc2O[C@H]1CN(C)C(=O)Cc1ccccc1	none
Cc1noc(C)c1NC(=O)N(C)C[C@H]1Oc2cc(C#CCC(C)C)ccc2S(=O)(=O)N([C@@H](C)CO)C[C@@H]1C	none
CNC[C@@H]1Oc2cc(C#C[C@@H](C)O)ccc2S(=O)(=O)N([C@H](C)CO)C[C@H]1C	none
COc1ccc(C#Cc2ccc3c(c2)O[C@H](CN(C)C(=O)NC2CCCCC2)[C@@H](C)CN([C@H](C)CO)S3(=O)=O)cc1	none
C[C@H]1CN([C@@H](C)CO)C(=O)c2cc(/C=C/c3ccccc3)cnc2O[C@@H]1CN(C)C(=O)C1CCOCC1	none
C/C=C/c1cnc2c(c1)C(=O)N([C@@H](C)CO)C[C@H](C)[C@@H](CN(C)C(=O)c1cccnc1)O2	none
C[C@@H]1CN([C@H](C)CO)C(=O)c2cc(C#C[C@@H](C)O)cnc2O[C@@H]1CN(C)C(=O)CN(C)C	none
COc1ccc(C#Cc2ccc3c(c2)O[C@@H](CN(C)C(=O)NC2CCCCC2)[C@@H](C)CN([C@H](C)CO)S3(=O)=O)cc1	none
COc1ccc(C#Cc2ccc3c(c2)O[C@H](CN(C)C(=O)CN2CCOCC2)[C@H](C)CN([C@@H](C)CO)S3(=O)=O)cc1	miR122 inh 54
COc1nnc(-c2ccc(N3CCOCC3)c(NC(=O)c3ccccc3)c2)c2ccccc12	miR122 inh 45
CC(=O)N(C)C[C@H]1Oc2cc(C#C[C@H](C)O)ccc2S(=O)(=O)N([C@@H](C)CO)C[C@H]1C	none
COc1cccc(-c2cnc3c(c2)C(=O)N([C@@H](C)CO)C[C@H](C)[C@H](CN(C)Cc2ccccc2)O3)c1	none
C[C@H]1CN([C@@H](C)CO)S(=O)(=O)c2ccc(C#CCC3CCCC3)cc2O[C@@H]1CN(C)C(=O)CC1CC1	none
CO[C@H]1CN(C)C(=O)c2cc(NC(=O)Nc3ccccc3)ccc2OC[C@H](C)NC[C@@H]1C	none
Cc1ccccc1OCC(O)CNC1CCC(NCC(O)COc2ccccc2C)CC1 (centres undefined)	miR122 inh 31.4
C[C@H](CO)N1C[C@H](C)[C@H](CN(C)C(=O)c2cccnc2)Oc2ncc(-c3ccccc3)cc2C1=O	none
C=CCNC(=S)NNC(=O)c1cccn(Cc2ccc(Cl)c(Cl)c2)c1=O	miR122 inh 71
CC(=O)N(C)C[C@@H]1Oc2cc(C#CC3CCCCC3)ccc2S(=O)(=O)N([C@H](C)CO)C[C@H]1C	none
Cc1ccc(N(Cc2ccco2)C(=O)c2ccc(N3CCCCC3)c([N+](=O)[O-])c2)cc1	none
COCC#Cc1ccc2c(c1)O[C@H](CN(C)C(=O)C1CCCCC1)[C@@H](C)CN([C@@H](C)CO)S2(=O)=O	none
COc1cccc(-c2ccc3c(c2)O[C@@H](CN(C)C(C)=O)[C@H](C)CN([C@H](C)CO)S3(=O)=O)c1	none
O=S(=O)(c1ccccc1)N1C[C@H]2[C@@H](c3ccccc31)[C@@H](CO)N2Cc1ccc2c(c1)OCO2	none
COc1cnc(-c2ccccn2)nc1Sc1ccccc1Cl	miR122 inh 39.3
C[C@@H]1CN([C@H](C)CO)C(=O)c2cc(C#Cc3ccc(F)cc3)cnc2O[C@H]1CN(C)CC1CCOCC1	none
COc1ccc(S(=O)(=O)Nc2ccc3c(c2)CC(=O)N([C@@H](C)CO)C[C@@H](C)[C@H](CN(C)CC2CC2)O3)cc1	none
COCC#Cc1ccc2c(c1)O[C@@H](CN(C)C(=O)C1CCCCC1)[C@H](C)CN([C@H](C)CO)S2(=O)=O	none
Cc1c(NC(=O)/C=C/c2cn(-c3ccccc3)nc2-c2ccccc2)c(=O)n(-c2ccccc2)n1C	miR122 inh 37.3
COc1ccccc1-c1cnc2c(c1)C(=O)N([C@H](C)CO)C[C@H](C)[C@H](CN(C)Cc1ccccc1)O2	none
CCCNC(=O)N(C)C[C@H]1Oc2ncc(C#C[C@H](C)O)cc2C(=O)N([C@H](C)CO)C[C@@H]1C	none
C[C@H]1CN([C@@H](C)CO)S(=O)(=O)c2ccc(-c3cccc(C#N)c3)cc2O[C@@H]1CN(C)C(=O)Nc1ccccc1F	none
CNC[C@@H]1Oc2ncc(C#Cc3ccncc3)cc2C(=O)N([C@H](C)CO)C[C@@H]1C	none
COc1ccc2[nH]c(C(=O)O)c(NS(=O)(=O)c3ccc(Cl)s3)c2c1	miR122 inh 40
CCCNC(=O)N1C[C@H](C)[C@@H](OC)CN(C)C(=O)c2cc(NS(=O)(=O)CC)ccc2OC[C@@H]1C	none
